Screens as filed in PubChem BioAssay.
This is a sample that favours compounds with a hit; in the whole collection about 2.1% have one here.
ARNT-TACC3 inh – disruptors of ARNT/TACC3 protein interaction, primary screen, biochemical, AlphaScreen, single concentration; Transforming acidic coiled-coil-containing protein 3 (Homo sapiens), Q9Y6A5; AlphaScreen His-ARNT PAS-B/GST-TACC3 binding, luminescence; TACC3 fragment carries E629A point mutation; inhibition, % at 9.99 µM; hit rate 0.66% among 390,000;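 active = mean inhibition of replicates at least 50% and at least half of replicates each reaching 50%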
NSD2 inh – NSD2 histone methyltransferase inhibitors, primary screen, biochemical, AlphaScreen, single concentration, set 2; Histone-lysine N-methyltransferase NSD2 (Homo sapiens), O96028; NSD2 peptide methylation, 120 min; AID 743445, 2014; inhibition, % at 12.5 µM; hit rate 0.54% among 310,000; in the data active = inhibition above about 50%
SIRT5 inh – SIRT5 desuccinylase inhibitors, primary screen, biochemical, fluorescence imaging, single point, set 5. NAD-dependent protein deacylase sirtuin-5, mitochondrial (Homo sapiens), Q9NXA8. Purified SirT5, succinyl-peptide AMC, trypsin-coupled fluorescence. inhibition, % at 15 µM. hit rate 1.1% among 330,000. AID 652115, 2013; in the data active = inhibition above about 15%
Target sequence (Q9NXA8 whole entry, looked up): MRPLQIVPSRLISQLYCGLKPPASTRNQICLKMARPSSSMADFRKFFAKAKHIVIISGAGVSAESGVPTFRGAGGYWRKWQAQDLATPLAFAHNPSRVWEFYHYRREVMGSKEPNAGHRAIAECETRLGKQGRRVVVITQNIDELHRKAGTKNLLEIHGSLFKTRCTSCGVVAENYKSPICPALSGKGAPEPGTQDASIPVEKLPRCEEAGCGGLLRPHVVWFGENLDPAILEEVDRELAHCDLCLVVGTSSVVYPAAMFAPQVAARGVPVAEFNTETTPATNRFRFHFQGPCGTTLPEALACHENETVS
PfHsp90 set2 – growth inhibition of PfHsp90-expressing yeast, primary screen, antimalarial PfHsp90 inhibitor project, S. cerevisiae, BacTiter-Glo luminescence, single point, set 2; BacTiter-Glo ATP, 48 h; yeast lacking PDR1 and PDR3 efflux regulators; inhibition, % at 9.4 µM; hit rate 0.32% among 310,000; AID 504621, 2011;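 active = every replicate shows inhibition above about 80%, whatever the replicate mean, limit read from the data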
Casp6 inh – human caspase-6 inhibitors, primary screen, biochemical, VEID-R110 fluorescence, single point, set 2 | hit rate 0.53% among 350,000 | AID 686996, 2013 | P55212 | inhibition, % at 12.5 µM | purified caspase-6, Z-VEID-R110 cleavage fluorescence;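 active = mean inhibition across replicates at least about 35%, with every replicate also reaching that limit, limit read from the data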
Target sequence (P55212 24-179 limits assumed): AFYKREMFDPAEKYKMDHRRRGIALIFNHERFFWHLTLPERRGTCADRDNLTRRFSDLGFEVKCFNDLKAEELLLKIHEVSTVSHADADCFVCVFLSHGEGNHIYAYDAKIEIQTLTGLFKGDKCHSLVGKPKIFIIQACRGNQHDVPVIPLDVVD
Target sequence (P55212 194-293 limits assumed): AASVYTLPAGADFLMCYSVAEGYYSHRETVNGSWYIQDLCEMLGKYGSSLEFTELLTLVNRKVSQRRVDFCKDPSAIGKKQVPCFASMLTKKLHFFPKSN
Each line names hits and unclear results; the compound was inactive in the other large screens; ! = a repeat was not active.

COCC#Cc1ccc2c(c1)O[C@H](CN(C)S(=O)(=O)c1ccc(OC)cc1)[C@H](C)CN([C@@H](C)CO)S2(=O)=O	none (no result: NSD2 inh, PfHsp90 set2)
COc1ccc(S(=O)(=O)N(C)C[C@@H]2Oc3cc(C#CC4CC4)ccc3S(=O)(=O)N([C@H](C)CO)C[C@H]2C)cc1	SIRT5 inh 15 (no result: NSD2 inh, PfHsp90 set2)
C[C@@H]1CN([C@H](C)CO)C(=O)c2cc(C#CC(C)(C)O)cnc2O[C@H]1CN(C)C(=O)CC1CC1	SIRT5 inh 24.8 (no result: NSD2 inh, PfHsp90 set2)
O=C(Nc1ccccc1N1CCOCC1)c1ccccc1[N+](=O)[O-]	none (no result: SIRT5 inh, Casp6 inh)
O=C(Oc1ccc(N(C(=O)c2ccncc2)S(=O)(=O)c2ccc(F)cc2)cc1)c1ccncc1	none
COc1ccc(S(=O)(=O)Nc2ccc3c(c2)C(=O)N([C@H](C)CO)C[C@@H](C)[C@@H](CN(C)S(=O)(=O)c2ccc(Cl)cc2)OCCCC[C@@H](C)O3)cc1	none (no result: NSD2 inh, PfHsp90 set2)
O=C(C1CCCCC1)N1C[C@@H]2[C@H](c3ccccc31)[C@H](CO)N2C(=O)Cc1ccccn1	none (no result: NSD2 inh, PfHsp90 set2)
Cc1ccc(C)c(S(=O)(=O)N(C(=O)c2ccncc2)c2ccc(OC(=O)c3ccncc3)cc2)c1	none
Cc1ccc(/C=C2\C(=O)ON=C2c2ccccc2)o1	SIRT5 inh 15 (no result: ARNT-TACC3 inh)
CN1CCN(c2ccc(NC(=O)COc3cccc4ccccc34)cc2)CC1	none (no result: ARNT-TACC3 inh)
CCC(=O)NC(c1cccs1)c1cc([N+](=O)[O-])c2cccnc2c1O (stereo unspecified)	ARNT-TACC3 inh 71, SIRT5 inh 24
COc1cccc2c(=O)n(CC(=O)N3CCCc4ccccc43)ccc12	SIRT5 inh 23.0 (no result: NSD2 inh)
Nc1[nH]c(N=NC(=O)c2ccccc2O)c2ccccc12	ARNT-TACC3 inh 60.1 (no result: SIRT5 inh, Casp6 inh)
COc1ccc(S(=O)(=O)N(C)C[C@H]2OCCCC[C@H](C)Oc3ccc(NC(=O)Nc4ccccc4)cc3C(=O)N([C@@H](C)CO)C[C@H]2C)cc1	none (no result: NSD2 inh, SIRT5 inh, PfHsp90 set2, Casp6 inh)
Cn1c(SSc2ccc(-c3cccnc3)n2C)ccc1-c1cccnc1	ARNT-TACC3 inh 17
COc1ccc(S(=O)(=O)N(C)C[C@@H]2OCCCC[C@@H](C)Oc3ccc(NC(=O)CCC(F)(F)F)cc3C(=O)N([C@H](C)CO)C[C@H]2C)cc1	none (no result: NSD2 inh, PfHsp90 set2)
CC(C)(C)N=Cc1c(O)ccc2oc3c(c12)CCCC3	none
CCN(CC)CCCNC(=O)c1ccc2c(Cl)c3c(nc2c1)CCCC3	none
CC(=O)Nc1ccc(CN2CCCCCC2)cc1	none
COc1ccc(S(=O)(=O)N(C)C[C@@H]2OCCCC[C@H](C)Oc3ccc(NS(=O)(=O)c4ccc(Cl)cc4)cc3C(=O)N([C@@H](C)CO)C[C@@H]2C)cc1	none (no result: ARNT-TACC3 inh, NSD2 inh, PfHsp90 set2)
Cc1cccc(/C=C/C(=O)c2ccc([N+](=O)[O-])o2)c1	PfHsp90 set2 103 (no result: NSD2 inh)
Cc1ccccc1-c1cnc2c(c1)C(=O)N([C@H](C)CO)C[C@@H](C)[C@H](CN(C)C(=O)CN(C)C)O2	none (no result: NSD2 inh, PfHsp90 set2)
NC(=O)NCC#Cc1ccc2c(c1)[C@]1(C(=O)N2)[C@H](c2ccccc2OCCO)N2[C@H](c3ccccc3)[C@H](c3ccccc3)OC(=O)[C@H]2[C@@H]1C(=O)N1CCN(c2ncccn2)CC1	SIRT5 inh 21.4 (no result: ARNT-TACC3 inh, NSD2 inh, PfHsp90 set2)
Cc1ccc(OCC(=O)NNC(=O)[C@@H]2CCCC[C@@H]2C(=O)O)c(Br)c1	none
COc1ccccc1C(=O)NNS(=O)(=O)c1ccc(F)cc1	none
Cc1cccc(NC(=O)C2CC(=O)n3ncnc3N2)c1 (stereo unspecified)	SIRT5 inh 79
CCOC(=O)COc1cccc2c(=O)n(CC(=O)N3CCCc4ccccc43)ccc12	none (no result: NSD2 inh)
Cc1cccc(C)c1OCC(=O)NNC(=S)NC(=O)C1CC1	PfHsp90 set2 104
O=C(Cc1ccc(Cl)cc1)Nc1ccc(CN2CCCCC2)cc1	SIRT5 inh 79.6
CC1=CCC(C(=O)O)C(C(=O)NC2CCCCC2)C1 (stereo unspecified)	Casp6 inh 41 (no result: ARNT-TACC3 inh)
O=[N+]([O-])c1cc2oc3c(c2c(C=NCc2ccncc2)c1O)CCCC3	NSD2 inh 64.7 (no result: SIRT5 inh, Casp6 inh)
CO[C@H]1CN(C)C(=O)c2ccc(NC(=O)c3cnccn3)cc2OC[C@@H](C)N(CC2CC2)C[C@H]1C	none (no result: ARNT-TACC3 inh, NSD2 inh, PfHsp90 set2)
Cc1noc(C)c1S(=O)(=O)N(C)C[C@@H]1OCCCC[C@H](C)Oc2ccc(NS(C)(=O)=O)cc2C(=O)N([C@@H](C)CO)C[C@H]1C	none (no result: NSD2 inh, PfHsp90 set2)
COc1ccc(NC(=O)Nc2ccc3c(c2)C(=O)N([C@@H](C)CO)C[C@H](C)[C@@H](CN(C)C(=O)Nc2ccc(F)cc2)OCCCC[C@H](C)O3)cc1	SIRT5 inh 17.3 (no result: NSD2 inh, PfHsp90 set2)
CCS(=O)(=O)Nc1ccc2c(c1)C(=O)N(C)[C@@H]1CC[C@H](CC(=O)NCCOC)O[C@@H]1CO2	none (no result: NSD2 inh, PfHsp90 set2)
COc1ccc(-c2cc(C(=O)NC(Cc3cc4ccccc4[nH]3)C(=O)O)c(C)o2)cc1OC (stereo unspecified)	Casp6 inh 48 (no result: NSD2 inh)
C=CCNC(=O)[C@H]1[C@@H]2C(=O)O[C@@H](c3ccccc3)[C@@H](c3ccccc3)N2[C@@H](c2ccccc2OCCO)[C@]12C(=O)Nc1ccc(C#CC3(O)CCCCCC3)cc12	SIRT5 inh 16.8 (no result: NSD2 inh, PfHsp90 set2)
COc1ccc(N(C(=O)c2ccncc2)S(=O)(=O)c2ccc(Cl)cc2)cc1	PfHsp90 set2 97 (no result: NSD2 inh, SIRT5 inh, Casp6 inh)
COc1ccc(S(=O)(=O)Nc2ccc3c(c2)C(=O)N([C@H](C)CO)C[C@H](C)[C@H](CN(C)S(=O)(=O)c2ccc(Cl)cc2)OCCCC[C@H](C)O3)cc1	SIRT5 inh 16 (no result: NSD2 inh, PfHsp90 set2)
C[C@H]1CCCCO[C@H](CN(C)C(=O)Nc2cccc3ccccc23)[C@@H](C)CN([C@@H](C)CO)C(=O)c2cc(NS(=O)(=O)c3ccc(F)cc3)ccc2O1	SIRT5 inh 17.1 (no result: NSD2 inh, PfHsp90 set2)
C[C@H](CO)N1C[C@H](C)[C@@H](CN(C)C(=O)Nc2ccc(F)cc2)Oc2cc(/C=C/c3ccccc3)ccc2S1(=O)=O	SIRT5 inh 16.3 (no result: NSD2 inh, PfHsp90 set2)
COCC(=O)N1C[C@H](C)[C@H](OC)CN(C)C(=O)c2cc(NC(=O)C3CCC3)ccc2OC[C@@H]1C	SIRT5 inh 24 (no result: NSD2 inh, PfHsp90 set2)
O=C(N/N=C/c1c[nH]c2ccccc12)c1ccccc1	SIRT5 inh 100
COc1ccc(NC(=O)N(C)C[C@@H]2OCCCC[C@H](C)Oc3ccc(NS(=O)(=O)c4ccc(F)cc4)cc3C(=O)N([C@@H](C)CO)C[C@@H]2C)cc1	none (no result: NSD2 inh, PfHsp90 set2)
Cc1c(C(=O)N2CCOCC2)c(S(=O)(=O)Nc2ccccc2)c(C)n1C	SIRT5 inh 19
C[C@@H]1CN([C@H](C)CO)C(=O)c2cccc(NC(=O)C3CCCCC3)c2O[C@@H]1CN(C)C(=O)Nc1ccc(F)cc1	none (no result: NSD2 inh, PfHsp90 set2)
